# Test results as given in PubChem BioAssay AID1159580 (chemical genetic matrix, 2015).
# About 2,000 (36%) of roughly 5,500 compounds were called active. About 18% were inconclusive and are not listed. This is one part of the list. Values without a mark were called inactive. No stated cut-off is given here; in the data, active means normalized growth mostly below about 0.91 (no sharp cut-off); inconclusive means no clear call, values can overlap the other calls; inactive means mostly above about 0.92.
# Assay: chemical genetic growth profiling, strain panel (AID 1159580);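 further: tested at 20 µM; growth read once vehicle control cultures reached saturation at 30 °C; 1 = growth at the plate median or of vehicle wells; lower values mean less growth of the strain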
# Settings: growth OD
structure (smiles),measurement,setting,value
CCC(=O)O[C@H]1CCC2C3CCc4cc(O)ccc4C3CC[C@@]21C (some centres undefined),normalized growth,"S. cerevisiae deletion strains, locus YJL187C, strain SWE1, active compounds read low",0.995
same,normalized growth,"S. cerevisiae deletion strains, locus YJR043C, strain POL32, active compounds read low",0.974
same,normalized growth,"S. cerevisiae deletion strains, locus YJR066W, strain TOR1, active compounds read low",0.728 (active)
same,normalized growth,"S. cerevisiae deletion strains, locus YJR075W, strain HOC1, active compounds read low",0.948
same,normalized growth,"S. cerevisiae deletion strains, locus YKL009W, strain mrt4, active compounds read low",0.986
same,normalized growth,"S. cerevisiae deletion strains, locus YKL068W, active compounds read low",1
same,normalized growth,"S. cerevisiae deletion strains, locus YKL085W, strain MDH1 (second series), active compounds read low",0.936
same,normalized growth,"S. cerevisiae deletion strains, locus YKL085W, strain MDH1, active compounds read low",0.936
same,normalized growth,"S. cerevisiae deletion strains, locus YKL160W, strain elf1, active compounds read low",0.984
same,normalized growth,"S. cerevisiae deletion strains, locus YKL190W, strain CNB1, active compounds read low",1
same,normalized growth,"S. cerevisiae deletion strains, locus YKR001C, strain vps1, active compounds read low",0.927
same,normalized growth,"S. cerevisiae deletion strains, locus YKR026C, strain gcn3, active compounds read low",0.971
same,normalized growth,"S. cerevisiae deletion strains, locus YKR091W, strain srl3, active compounds read low",0.964
same,normalized growth,"S. cerevisiae deletion strains, locus YLL001W, strain dnm1, active compounds read low",0.997
same,normalized growth,"S. cerevisiae deletion strains, locus YLL026W, active compounds read low",1
same,normalized growth,"S. cerevisiae deletion strains, locus YLL041C, strain sdh2, active compounds read low",1.01
same,normalized growth,"S. cerevisiae deletion strains, locus YLR027C, strain aat2, active compounds read low",0.966
same,normalized growth,"S. cerevisiae deletion strains, locus YLR039C, strain RIC1, active compounds read low",0.771
same,normalized growth,"S. cerevisiae deletion strains, locus YLR058C, strain SHM2, active compounds read low",0.871 (active)
same,normalized growth,"S. cerevisiae deletion strains, locus YLR102C, strain apc9, active compounds read low",1
same,normalized growth,"S. cerevisiae deletion strains, locus YLR113W, strain HOG1, active compounds read low",0.287 (active)
same,normalized growth,"S. cerevisiae deletion strains, locus YLR221C, strain rsa3, active compounds read low",0.967
same,normalized growth,"S. cerevisiae deletion strains, locus YLR258W, strain gsy2, active compounds read low",1
same,normalized growth,"S. cerevisiae deletion strains, locus YLR262C, strain YPT6 (second series), active compounds read low",0.676 (active)
same,normalized growth,"S. cerevisiae deletion strains, locus YLR262C, strain YPT6, active compounds read low",0.797
same,normalized growth,"S. cerevisiae deletion strains, locus YLR268W, strain sec22, active compounds read low",0.991
same,normalized growth,"S. cerevisiae deletion strains, locus YLR320W, strain mms22, active compounds read low",0.969
same,normalized growth,"S. cerevisiae deletion strains, locus YLR330W, strain CHS5, active compounds read low",0.984
same,normalized growth,"S. cerevisiae deletion strains, locus YLR342W, strain FKS1 (second series), active compounds read low",0.785 (active)
same,normalized growth,"S. cerevisiae deletion strains, locus YLR342W, strain FKS1, active compounds read low",0.972
same,normalized growth,"S. cerevisiae deletion strains, locus YLR357W, strain rsc2, active compounds read low",0.954
same,normalized growth,"S. cerevisiae deletion strains, locus YLR370C, strain arc18, active compounds read low",0.975
same,normalized growth,"S. cerevisiae deletion strains, locus YLR371W, strain rom2, active compounds read low",1
same,normalized growth,"S. cerevisiae deletion strains, locus YLR384C, strain iki3, active compounds read low",0.994
same,normalized growth,"S. cerevisiae deletion strains, locus YLR418C, strain cdc73, active compounds read low",0.937
same,normalized growth,"S. cerevisiae deletion strains, locus YML016C, strain PPZ1, active compounds read low",0.997
same,normalized growth,"S. cerevisiae deletion strains, locus YML032C, strain rad52, active compounds read low",0.985
same,normalized growth,"S. cerevisiae deletion strains, locus YML120C, strain ndi1, active compounds read low",0.881 (active)
same,normalized growth,"S. cerevisiae deletion strains, locus YML124C, strain tub3, active compounds read low",1
same,normalized growth,"S. cerevisiae deletion strains, locus YMR058W, strain fet3, active compounds read low",0.977
same,normalized growth,"S. cerevisiae deletion strains, locus YMR078C, strain ctf18, active compounds read low",1.02
same,normalized growth,"S. cerevisiae deletion strains, locus YMR125W, strain sto1, active compounds read low",0.982
same,normalized growth,"S. cerevisiae deletion strains, locus YMR129W, active compounds read low",0.979
same,normalized growth,"S. cerevisiae deletion strains, locus YMR205C, strain PFK2, active compounds read low",0.929
same,normalized growth,"S. cerevisiae deletion strains, locus YMR223W, strain ubp8, active compounds read low",0.956
same,normalized growth,"S. cerevisiae deletion strains, locus YMR231W, strain pep5, active compounds read low",1.01
same,normalized growth,"S. cerevisiae deletion strains, locus YMR307W, strain GAS1, active compounds read low",0.766
same,normalized growth,"S. cerevisiae deletion strains, locus YNL067W, strain RPL9B, active compounds read low",0.974
same,normalized growth,"S. cerevisiae deletion strains, locus YNL071W, strain lat1, active compounds read low",0.969
same,normalized growth,"S. cerevisiae deletion strains, locus YNL183C, strain NPR1, active compounds read low",0.755 (active)
same,normalized growth,"S. cerevisiae deletion strains, locus YNL209W, strain ssb2, active compounds read low",0.984
same,normalized growth,"S. cerevisiae deletion strains, locus YNL233W, strain BNI4, active compounds read low",0.784 (active)
same,normalized growth,"S. cerevisiae deletion strains, locus YNL248C, strain rpa49, active compounds read low",0.991
same,normalized growth,"S. cerevisiae deletion strains, locus YNL250W, strain rad50, active compounds read low",0.998
same,normalized growth,"S. cerevisiae deletion strains, locus YNL271C, strain bni1, active compounds read low",1.01
same,normalized growth,"S. cerevisiae deletion strains, locus YNL298W, strain CLA4, active compounds read low",0.999
same,normalized growth,"S. cerevisiae deletion strains, locus YNL307C, strain MCK1, active compounds read low",0.935
same,normalized growth,"S. cerevisiae deletion strains, locus YNL322C, strain KRE1 (second series), active compounds read low",0.977
same,normalized growth,"S. cerevisiae deletion strains, locus YNR049C, strain mso1, active compounds read low",0.986
same,normalized growth,"S. cerevisiae deletion strains, locus YNR052C, strain pop2, active compounds read low",1
same,normalized growth,"S. cerevisiae deletion strains, locus YOL006C, strain TOP1, active compounds read low",0.958
same,normalized growth,"S. cerevisiae deletion strains, locus YOL012C, strain htz1",1.25
same,normalized growth,"S. cerevisiae deletion strains, locus YOL147C, strain pex11, active compounds read low",1
same,normalized growth,"S. cerevisiae deletion strains, locus YOR001W, strain rrp6, active compounds read low",0.98
same,normalized growth,"S. cerevisiae deletion strains, locus YOR061W, strain CKA2, active compounds read low",0.935
same,normalized growth,"S. cerevisiae deletion strains, locus YOR069W, strain VPS5, active compounds read low",0.996
same,normalized growth,"S. cerevisiae deletion strains, locus YOR070C, strain gyp1, active compounds read low",1
same,normalized growth,"S. cerevisiae deletion strains, locus YOR080W, strain dia2, active compounds read low",0.979
same,normalized growth,"S. cerevisiae deletion strains, locus YOR083W, strain WHI5, active compounds read low",0.976
same,normalized growth,"S. cerevisiae deletion strains, locus YOR106W, strain vam3, active compounds read low",0.978
same,normalized growth,"S. cerevisiae deletion strains, locus YOR136W, strain idh2, active compounds read low",1.02
same,normalized growth,"S. cerevisiae deletion strains, locus YOR144C, strain elg1, active compounds read low",1.01
same,normalized growth,"S. cerevisiae deletion strains, locus YOR184W, strain ser1, active compounds read low",0.96
same,normalized growth,"S. cerevisiae deletion strains, locus YOR231W, strain MKK1, active compounds read low",0.483 (active)
same,normalized growth,"S. cerevisiae deletion strains, locus YOR265W, strain rbl2, active compounds read low",0.994
same,normalized growth,"S. cerevisiae deletion strains, locus YOR270C, strain vph1, active compounds read low",0.911
same,normalized growth,"S. cerevisiae deletion strains, locus YOR290C, strain snf2, active compounds read low",0.939
same,normalized growth,"S. cerevisiae deletion strains, locus YOR316C, strain cot1, active compounds read low",1.01
same,normalized growth,"S. cerevisiae deletion strains, locus YPL051W, strain arl3, active compounds read low",1
same,normalized growth,"S. cerevisiae deletion strains, locus YPL078C, strain atp4, active compounds read low",0.992
same,normalized growth,"S. cerevisiae deletion strains, locus YPL106C, strain sse1, active compounds read low",0.839 (active)
same,normalized growth,"S. cerevisiae deletion strains, locus YPL240C, strain hsp82, active compounds read low",1
same,normalized growth,"S. cerevisiae deletion strains, locus YPL256C, strain CLN2, active compounds read low",0.643 (active)
same,normalized growth,"S. cerevisiae deletion strains, locus YPR119W, strain clb2, active compounds read low",0.995
same,normalized growth,"S. cerevisiae deletion strains, locus YPR141C, strain kar3, active compounds read low",1.02
same,normalized growth,"S. cerevisiae deletion strains, locus YPR163C, strain tif3, active compounds read low",1.02
same,normalized growth,"S. cerevisiae deletion strains, locus YPR167C, strain met16, active compounds read low",1.01
same,normalized growth,"S. cerevisiae deletion strains, strain wtn01, active compounds read low",1
same,normalized growth,"S. cerevisiae strains, strain wild type, active compounds read low",0.884 (active)
